# Experimental data as given in the supplement of paper PMC3334620.
# In all, about 33,000 sequences were measured (“E-score (-0.5 to 0.5)”: median about -0.017, highest 2% from about 0.3 on). What follows is part of a selection rich in the highest values, with near analogues and random picks from the rest.
# Target: T1, Sut1 (UniProt P53032)
# T1 sequence: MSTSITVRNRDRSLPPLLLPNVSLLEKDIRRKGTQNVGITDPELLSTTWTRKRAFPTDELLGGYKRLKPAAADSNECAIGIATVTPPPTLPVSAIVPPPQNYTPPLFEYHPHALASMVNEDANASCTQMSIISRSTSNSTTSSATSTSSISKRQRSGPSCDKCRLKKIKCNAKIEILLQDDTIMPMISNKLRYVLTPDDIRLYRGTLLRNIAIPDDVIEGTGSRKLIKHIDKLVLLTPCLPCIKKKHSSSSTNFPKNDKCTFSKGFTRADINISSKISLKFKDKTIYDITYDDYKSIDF
# Test: PBM E-score (8-mer binding enrichment) (E-score (-0.5 to 0.5)); higher = stronger / more preferred TF binding
# Conditions: protein concentration: 200 nM; construct: GST-full length
# Procedure: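 Universal 'all 10-mer' protein binding microarrays (Agilent AMADID 015681) probed with GST-tagged S. cerevisiae TFs (full-length or DBD) made by in vitro transcription/translation (PURExpress), about 100-200 nM. Bound TF was detected with fluorescent anti-GST. Each ungapped 8-mer (which stands for itself and its reverse complement) is scored by the PBM enrichment score (E-score), a modified Wilcoxon-Mann-Whitney statistic from -0.5 to +0.5, computed with the Universal PBM Analysis Suite. Scale: above 0.35 generally sequence-specific binding.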
row,Sequence,PBM E-score
1,CCCGGAAC,0.129
2,ACGGAGGC,-0.0143
3,CCACAAAA,0.0574
4,AGGTCGAG,-0.257
5,CTACTATA,0.281
6,CCGGGAGC,-0.0765
7,CCCGTAGA,-0.245
8,CGGTGAGA,0.0413
9,GGAGAGCA,-0.125
10,ACACCGGA,0.343
11,AGTAATAT,0.312
12,ATCCGCAC,-0.0365
13,ATTTTCGG,0.345
14,AAAACTCC,0.356
15,AATACAAG,0.123
16,CGTCCGGC,-0.0125
17,GTAAGAAC,0.215
18,AACAAGCG,-0.0413
19,GTCCGACA,0.366
20,AATCAAGA,0.0025
21,ATCCTCCA,-0.0869
22,CAGCTCCA,-0.0491
23,AACACCGG,0.301
24,GAGCCACC,-0.264
25,ATGTTGGC,-0.0785

row,Sequence,PBM E-score
1,GTTCCGGA,0.342
2,CTACCCAG,-0.18
3,ATTGCTGA,-0.0342
4,CTATAACA,0.0773
5,GAGTCCAC,-0.108
6,TATACGAA,0.194
7,GCAGAATA,-0.0687
8,AATTTTAA,0.295
9,AAATGATG,0.16
10,AGCATTGA,-0.0961
11,AAGCTCCC,-0.156
12,AGGCTCCC,-0.0884
13,ATTTAACG,0.298
14,ATTCTATA,0.16
15,TGAAAGCA,0.148
16,AAAAGTCA,0.15
17,ATATAAAA,0.205
18,AGTATAAC,0.185
19,ACATACTG,0.0299
20,CCCGGATC,0.213
21,AGAATGTC,-0.0101
22,AATGTCCT,-0.0934
23,ATCTTATC,0.154
24,CAGGTTAG,-0.082
25,ATCTCCGG,0.478

row,Sequence,PBM E-score
1,GCCCCGAA,0.184
2,GATCCGTA,-0.02
3,ATTTCCGA,0.231
4,AAATCCGC,-0.0542
5,AAAGTCAG,0.00828
6,AGGAGTAG,-0.0194
7,GCCGGAGA,0.316
8,CGGAGAAG,0.36
9,GAGCTAAA,0.106
10,CAATTTAA,0.317
11,AGCCGGTC,-0.166
12,ACAACTCT,0.0085
13,ATGTCCCG,0.0332
14,GGCTCCAA,0.00981
15,CGCTGCGA,-0.153
16,CGACCTGA,-0.184
17,CGGAGACC,0.315
18,GTACGTCA,-0.0804
19,CAATGGGG,-0.163
20,CTCCGGAC,0.473
21,GCTCATGA,-0.172
22,ATACGCTG,0.025
23,ATATAACG,0.299
24,TATCCGGA,0.39
25,AAATGATC,0.105

row,Sequence,PBM E-score
1,TCTCCGCA,0.225
2,ACTACAAA,0.302
3,AGTCCTAT,0.0983
4,CGGAAATA,0.337
5,GCCGGAAA,0.244
6,CGTAGCAG,-0.128
7,CCATCGGA,0.255
8,ACAACTCA,0.13
9,GACTCCGA,0.486
10,AGTGTATG,0.14
11,CGACTTTA,0.166
12,ACTCGCTA,0.0713
13,AAATGATA,0.337
14,AAGTCCTC,0.0867
15,CTAGCGCA,-0.174
16,CTTATGTA,0.16
17,AAGCATAC,0.164
18,CACACTCC,0.158
19,AATCCGAA,0.159
20,AACCCTAC,-0.287
21,AATTGAAT,0.314
22,AAATAAGT,0.109
23,GGGAATTA,0.143
24,CGTACGAG,-0.098
25,AGCAAATC,0.142

row,Sequence,PBM E-score
1,AGTATAAA,0.302
2,ATTACGGG,-0.0151
3,GAGTTCAA,0.152
4,AATTTTAC,0.27
5,GTTGGTGA,-0.0399
6,GCGCAAGC,-0.234
7,CCGAAAAG,0.178
8,ATTTTCGA,0.0872
9,ATACGGAA,0.348
10,CCCAAAAG,-0.0557
11,CAAAGAAA,0.115
12,AAGCCCTC,-0.213
13,AAACAGTC,-0.179
14,CTGCGGAC,0.165
15,AGGCGACC,-0.207
16,GCGGAGAC,0.183
17,ACGGAGCA,0.207
18,CACCGGAA,0.361
19,ACTTAGCC,-0.129
20,ATACAATA,0.299
21,TCCTTCCA,-0.243
22,TGACTTAA,0.153
23,TGTCCAAA,0.124
24,TCGGAGCA,0.3
25,AACAAATT,0.306

row,Sequence,PBM E-score
1,TATTCGGA,0.352
2,AAACTCCT,0.016
3,ACTCCGCT,0.452
4,CGAGCGTC,-0.241
5,CCAACTCA,-0.0222
6,GCGTACTA,-0.0972
7,AGCCTTCG,-0.203
8,ACACAACA,0.128
9,CAGTTGGG,-0.207
10,GCACAGTA,-0.0754
11,CGTGACCC,-0.111
12,ATTTATCA,0.229
13,CCCTAACA,0.071
14,GACTTATA,0.326
15,CACTCCGG,0.476
16,AGCTCGGA,0.336
17,AATCGGTG,0.0417
18,ATTGAATC,0.00919
19,ATTGAGTG,0.0241
20,GATGGTGA,-0.174
21,ATAGTGGG,-0.0539
22,CGATTAAA,0.237
23,CACCGAAG,0.157
24,AATTATTC,0.317
25,GTCCACTA,-0.0452

row,Sequence,PBM E-score
1,CTCGCCTA,-0.0978
2,AGACCGCA,-0.0648
3,AGATTAAT,0.222
4,AATTTAAT,0.317
5,CGGGGACA,-0.0417
6,GAGAAGGC,-0.0615
7,AGGGGTTA,-0.273
8,CACGTGCC,-0.186
9,GAAAACAA,0.184
10,AGGACATA,-0.0903
11,GTCCGCGA,0.347
12,GCAATACA,0.196
13,AAGATAAA,0.199
14,AAGCCATC,0.0153
15,ACCGATCA,0.12
16,CTAGCGGA,0.0881
17,AACCAGTC,0.173
18,GCAAGAGA,-0.196
19,ATCAACTC,-0.0768
20,ACACTCCT,-0.0674
21,ACAATTTC,0.0702
22,ATCATTAG,0.0427
23,CCGCCGGA,0.223
24,ACAGTCAC,-0.176
25,ACGGAGAG,0.247

row,Sequence,PBM E-score
1,AAGAGTCG,0.00242
2,CCAACCCG,-0.172
3,TCCGGACA,0.415
4,GTTCCGAA,0.267
5,ATATACTA,0.305
6,GAAATTAA,0.333
7,CGAACTCC,0.391
8,ATTTCGGC,0.0959
9,TATTCGCA,0.0506
10,CGCGCCTC,0.0917
11,GAACCGCA,0.0646
12,CGCACATC,-0.156
13,AAATATCA,0.161
14,ATTCCGTG,0.273
15,TAATCGAA,0.0525
16,CCCCCGGG,-0.174
17,CGATGAGC,-0.0442
18,GTCGCGCA,0.0446
19,ATCCGGTA,0.135
20,CCGCACGC,-0.237
21,ATCGGACA,0.257
22,CCTAAAGA,0.0405
23,CCTTCCGA,0.134
24,AGATTGAG,0.0927
25,CTCGCCCC,-0.298

row,Sequence,PBM E-score
1,TAATAAAA,0.332
2,AGTGAACA,0.0388
3,AATTCCGA,0.371
4,ATTCCGCC,0.214
5,TCCGGAGA,0.409
6,CATCTCCC,-0.138
7,AATAAGGG,-0.0871
8,CTTTCAAA,0.302
9,TAATCGTA,0.0634
10,GGACAGTA,0.184
11,ATTTATTA,0.269
12,ATGCGCTA,-0.0278
13,CCGGAAAG,0.276
14,TCACCGAA,0.155
15,AAGCTCCT,-0.112
16,ATAACGGC,0.00713
17,GTCCGTCA,0.253
18,ATTATTTC,0.306
19,CTCTCGCC,-0.182
20,CCACTCCC,-0.254
21,GCCACTCA,-0.126
22,ATGGCCTA,-0.0487
23,AAAACTAA,0.353
24,AACCGGAA,0.229
